RORg inh = qHTS for inhibitors of ROR gamma transcriptional activity; Nuclear receptor ROR-gamma (Mus musculus), P51450; Drosophila S2 Gal4-RORgamma UAS-luciferase reporter, 20 h; Potency, µM (titrated, usually from 53.6 µM), for inactives: at the top dose activity change, negative = inhibition, hits mostly inhibitors; actives 5.4% (n = 310,000); note: nearly all actives have a fitted effect of over 60% in size
Target sequence (P51450 whole entry, looked up, the tested form may be a part): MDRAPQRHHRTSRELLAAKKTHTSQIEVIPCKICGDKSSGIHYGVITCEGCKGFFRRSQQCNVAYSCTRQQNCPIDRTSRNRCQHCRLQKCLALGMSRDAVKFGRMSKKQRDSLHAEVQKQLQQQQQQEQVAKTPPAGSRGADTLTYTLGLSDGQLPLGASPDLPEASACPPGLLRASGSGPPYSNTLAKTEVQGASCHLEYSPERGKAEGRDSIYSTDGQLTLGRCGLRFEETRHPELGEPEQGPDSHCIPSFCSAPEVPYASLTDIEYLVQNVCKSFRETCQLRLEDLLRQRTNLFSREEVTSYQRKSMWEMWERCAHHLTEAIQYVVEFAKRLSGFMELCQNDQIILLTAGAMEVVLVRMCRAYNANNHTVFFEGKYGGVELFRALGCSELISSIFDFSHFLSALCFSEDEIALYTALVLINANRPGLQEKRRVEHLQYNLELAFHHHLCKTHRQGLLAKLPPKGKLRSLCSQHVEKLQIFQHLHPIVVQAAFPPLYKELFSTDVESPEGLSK
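Using a luciferase readout, inhibitors were identified by reduced reporter activity in Drosophila cells coexpressing a copper-inducible Gal4–ROR gamma fusion and UAS-driven Photinus luciferase, incubated 20 hr after 700 uM copper sulfate.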
Tau ThT inhib = qHTS for Inhibitors of Tau Fibril Formation, Thioflavin T Binding | Microtubule-associated protein tau (Homo sapiens), P10636 | recombinant tau K18 P301L, heparin-induced fibrillization, ThT fluorescence | Potency, µM (titrated, usually from 57.4 µM), without a hit: at the top dose activity, negative = inhibition, usual class: inhibitors | actives 2.1% (n = 270,000); note: nearly all actives have a fitted effect of over 55% in size
Target sequence (P10636 561-689 P618L limits assumed): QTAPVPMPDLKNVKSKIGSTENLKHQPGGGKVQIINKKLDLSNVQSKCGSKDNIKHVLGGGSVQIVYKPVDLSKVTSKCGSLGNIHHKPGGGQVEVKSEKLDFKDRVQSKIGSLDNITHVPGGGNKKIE
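ThT emission at 510 nm, taken 1 hr after adding 30 uM dye, quantifies aggregates formed when 20 uM heparin acts on human tau K18 P301L for 6 hr at 37 C.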
Tau fluor cs = Counterscreen qHTS for Inhibitors of Tau Fibril Formation, Fluorescence Polarization; AID 1463, 2008; Potency, µM (doses to about 57.7 µM), inactives show at the top dose activity change, negative = decrease; tau K18 P301L Alexa594 fluorescence, heparin fibrillization; actives 0.93% (n = 280,000); note: nearly all actives have a fitted effect of over 55% in size
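Human tau K18 P301L (15 uM unlabeled, 0.24 uM Alexa 594-labeled) in 100 mM sodium acetate pH 7 with 20 uM heparin, 6 hr at 37 C. ThT 30 uM added, 1 hr ambient; Alexa 594 FP and total fluorescence read at 555/632 nm.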
VP16 counter = VP16 counterscreen qHTS for inhibitors of ROR gamma transcriptional activity. Drosophila S2 Gal4-VP16 UAS-luciferase, luminescence, 20 h. actives 3.5% (n = 310,000). AID 2546, 2010. Potency, µM (doses to about 53.6 µM), inactives show at the top dose activity, negative = inhibition, usual class: inhibitors;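 note: Gal4-VP16 expression switched on by copper sulfate through the metallothionein promoter; nearly all actives have a fitted effect of over 50% in size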
Tau FP inhib = qHTS for Inhibitors of Tau Fibril Formation, Fluorescence Polarization; Microtubule-associated protein tau (Homo sapiens), P10636; K18 P301L tau heparin fibrillization, Alexa594 FP, 6 h; Potency, µM (top dose mostly 57.7 µM), for the others: at the highest dose activity, negative = inhibition, actives largely listed as inhibitors; actives 0.39% (n = 280,000); AID 1468, 2008; note: nearly all actives have a fitted effect of over 55% in size
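Read-out: fluorescence polarization of Alexa 594-labeled tau (0.24 uM), 555 nm excitation, 632 nm emission. Mixtures held 15 uM unlabeled K18 P301L, compound and 20 uM heparin, pH 7 acetate buffer, incubated 6 hr at 37 C.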
* = called active by the depositor. Only some compounds are listed: those with a hit (about 7.3% of all), similar ones and a draw of the others. Calls come from the whole dose curve; as a rule, active = well fitted curve in the direction sought with a large enough effect; inconclusive = small, poorly fitted or top-dose-only effect, or another doubt; inactive = no such curve, though single readings can be large; an effect the other way counts as inactive or inconclusive. % is set by controls: 0 for no effect and ±100 for the full control effect; potency is the fitted concentration of half-maximal effect.

How did C=C(CC[C@@H](C)[C@H]1CCC2[C@]1(C)CC[C@]13C[C@@]14CCC(OC(=O)/C=C/c1ccc(O)c(OC)c1)C(C)(C)[C@@H]4CC[C@@]23C)C(C)C (some centres undefined) do in these assays?
RORg inh: -26%; VP16 counter: -7%

How did CCC(C(=O)O)n1ccc2cc(S(=O)(=O)N3CCCCC3)ccc21 (centres undefined) do in these assays?
Tau ThT inhib: -4%; Tau fluor cs: -7%; Tau FP inhib: -3%

Results for CSc1ccc(/C=N/N(C)S(=O)(=O)c2ccc(C)cc2)cc1 ?
RORg inh: -2%; VP16 counter: inconclusive

How did O=C(NC(=S)Nc1ccc(S(=O)(=O)N2CCCCC2)cc1)c1ccc(Cl)cc1 do in these assays?
RORg inh: 0%; Tau ThT inhib: -4%; Tau fluor cs: 0%; VP16 counter: -1%; Tau FP inhib: 0%

How did COc1ccc(-n2c(COc3ccc(C)cc3)n[nH]c2=S)cc1 do in these assays?
RORg inh: 5.6µM*; VP16 counter: 7.1µM*

Results for O=c1cc(CSc2nc3ccccc3[nH]2)c2ccccc2[nH]1 ?
RORg inh: -27%; Tau ThT inhib: -10%; Tau fluor cs: -13%; VP16 counter: 2%; Tau FP inhib: -9%

How did Cc1ccccc1-c1nc(N2CCN(C)CC2)c2ccccc2n1 do in these assays?
RORg inh: -26%; VP16 counter: 6%

How did O=C(N/N=C/c1ccsc1)c1cc(-c2ccncc2)nc2ccccc12 do in these assays?
RORg inh: 11µM*; Tau ThT inhib: -2%; Tau fluor cs: -14%; VP16 counter: -13%; Tau FP inhib: -5%

How did CC(C)NC(=O)CC(c1ccccc1)c1cc(Br)ccc1O (centres undefined) do in these assays?
RORg inh: 20%; Tau ThT inhib: -9%; Tau fluor cs: -20%; VP16 counter: -9%; Tau FP inhib: 2%

What do the screens show for `O=C(NCCCN1CCOCC1)c1sc2cc([N+](=O)[O-])ccc2c1Cl`?
RORg inh: -20%; Tau ThT inhib: 28µM*; Tau fluor cs: -26%; VP16 counter: inconclusive; Tau FP inhib: inconclusive

Results for CCOC(=O)C1=C(C)N(c2ccc(OC)cc2)C(=O)/C1=C\c1ccc(O)c(OCC)c1 ?
RORg inh: inconclusive; Tau ThT inhib: 25µM*; Tau fluor cs: inconclusive; VP16 counter: inconclusive; Tau FP inhib: inconclusive

Results for Cc1cc(C(=O)NNC(=S)Nc2cccc(C(F)(F)F)c2)nn1C ?
RORg inh: 16µM*; VP16 counter: 11µM*

Results for Cc1ccc(OCCCCn2ccnc2)c(Cl)c1 ?
RORg inh: 11µM*; Tau ThT inhib: -1%; Tau fluor cs: 9%; VP16 counter: inconclusive; Tau FP inhib: 3%

How did CC1CCN(S(=O)(=O)c2ccc(C(=O)Nc3nnc(C4CC4)o3)cc2)CC1 do in these assays?
RORg inh: 0.35µM*; VP16 counter: 0.32µM*

Results for CN(Cc1ccccc1)S(=O)(=O)c1cccc2cccnc12 ?
RORg inh: 27%; Tau ThT inhib: -7%; Tau fluor cs: -14%; VP16 counter: 0%; Tau FP inhib: -9%

How did COc1ccccc1/C=N/Nc1nncc2ccccc12 do in these assays?
RORg inh: 2µM*; Tau ThT inhib: 7%; Tau fluor cs: 7%; VP16 counter: 4µM*; Tau FP inhib: 4%

Results for CCOc1ccc(C(=O)N(Cc2cc(OC)c(OC)c(OC)c2)c2ccccn2)cc1 ?
Tau ThT inhib: inconclusive; Tau fluor cs: -19%; Tau FP inhib: 2%

Results for COc1ccc(NS(=O)(=O)c2cc(NC(=O)c3ccc(C)o3)ccc2N2CCCCC2)cc1 ?
RORg inh: 6.3µM*; Tau ThT inhib: -1%; Tau fluor cs: inconclusive; VP16 counter: 4.5µM*; Tau FP inhib: -16%

What do the screens show for `CN(CC(=O)Nc1ccc(SC(F)F)cc1)C1CCCCC1`?
RORg inh: 22%; Tau ThT inhib: 0%; Tau fluor cs: -10%; VP16 counter: 0%; Tau FP inhib: -6%

Results for O=C(O)c1ccc(NS(=O)(=O)c2cccc(C(=O)Nc3cccc(C(=O)O)c3)c2)cc1 ?
RORg inh: -1%; VP16 counter: -5%

How did Nc1nc(Nc2ccccc2F)nc(NCCO)c1[N+](=O)[O-] do in these assays?
RORg inh: 17%; Tau ThT inhib: -15%; Tau fluor cs: -18%; VP16 counter: -7%; Tau FP inhib: 6%

What do the screens show for `O=C(CSc1ncc(-c2ccccc2)[nH]1)Nc1ccccc1`?
RORg inh: -17%; Tau ThT inhib: -13%; Tau fluor cs: inconclusive; VP16 counter: 5%; Tau FP inhib: 12%

Results for COc1ccc(/C=N/NC(=O)C(=O)N2CCCCCC2)cc1O ?
RORg inh: -3%; VP16 counter: -26%

Results for Fc1ccc(Nc2nc(SCc3cccc(Cl)c3)nc3ccccc23)cc1 ?
Tau ThT inhib: 11%; Tau fluor cs: inconclusive; Tau FP inhib: 8.9µM*

How did CCCCc1ccc(NC(=O)C2(C)Cc3ccccc3C(=O)O2)cc1 (centres undefined) do in these assays?
Tau ThT inhib: -12%; Tau fluor cs: -17%; Tau FP inhib: -5%

Results for CCc1ccccc1N(CC(=O)NCCc1ccccc1)C(=O)CCC(=O)Nc1ccccn1 ?
RORg inh: inconclusive; VP16 counter: -5%

Results for CCC1=NN2C(=N)/C(=C\c3cccn3-c3ccc(Br)cc3)C(=O)N=C2S1 ?
RORg inh: 0%; Tau ThT inhib: inconclusive; Tau fluor cs: -3%; VP16 counter: -13%; Tau FP inhib: -4%

What do the screens show for `Cc1cc2n(n1)SC(Nc1cccc3ccccc13)N2` (centres undefined)?
RORg inh: 2µM*; Tau ThT inhib: -10%; Tau fluor cs: -11%; VP16 counter: 4.5µM*; Tau FP inhib: -10%
